Data as given in PubChem BioAssay (NCI).
About 83,000 compounds went through this panel and 20% of them were active in at least one assay; those are over-represented in the sample as a whole.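 Single-dose data. Exposure time 48 hours. Values below 10 considered active.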 The source made the active and inactive calls.

test system: K-562 leukemia; experiment: NCI-60 one-dose screen, 48 h (100 = growth as untreated, 0 = no growth, -100 = all killed); settings: 10 µM

Compound | growth
O=C(/C=C/c1ccco1)c1nc2ccccc2n1Cc1ccc(Br)cc1 | 7% (active)
O=C(/C=C/c1ccco1)c1nc2ccccc2n1Cc1ccc(F)cc1 | 20.7% (inactive)
COc1cc2cc(C(=O)N3C[C@@H](CCl)c4c3cc(OC(=O)N3CCN(C)[C@@H]5CSSC[C@@H]53)c3ccccc43)[nH]c2c(OC)c1OC | 10.1% (inactive)
C#CC[Se]C(=O)c1ccc2n[se]nc2c1 | 4.82% (active)
O=C(/C=C/c1ccc(Cl)cc1Cl)c1nc2ccccc2n1Cc1ccc(F)cc1 | 14.5% (inactive)
O=C(/C=C/c1ccc(Cl)cc1)c1nc2ccccc2n1Cc1ccc(Br)cc1 | 13.6% (inactive)
CCOP(=O)(OCC)C(NC(C)=O)C(=O)SCCN (stereo unspecified) | 100% (inactive)
COc1cc2cc(C(=O)N3C[C@@H](CCl)c4c3cc(OC(=O)N3CCN(C)[C@@H]5CSSC[C@H]53)c3ccccc43)[nH]c2c(OC)c1OC | -6.55% (active)
COc1ccc2cc([C@H](C)C(=O)[Se]CCC#N)ccc2c1 | 4.12% (active)
CC12OOC(C)(OO1)C2CCC(=O)OCCNc1ccnc2cc(Cl)ccc12 (stereo unspecified) | 3.42% (active)
CC(C)N=C([Se])NC(=O)c1cccs1 | 71% (inactive)
Cc1ccc2[nH]c(=S)n(-c3ccc(F)cc3)c(=O)c2c1 | 96.6% (inactive)
CCOC(=O)C1=C(Nc2ccccc2)C(=O)OC12C(=O)Nc1ccccc12 (stereo unspecified) | 95.5% (inactive)
CC12CCC3(CCC(=O)NCCCNc4ccnc5cc(Cl)ccc45)[C@@](C)(OO[C@]3(C)O1)O2 | 14.4% (inactive)
CC[C@]12C=CCN3CC[C@@]4(c5ccc(OC)cc5N(C)[C@H]4[C@@](O)(C(=O)OC)[C@@H]1OC(=O)CCCC[P+](C1CCCCC1)(C1CCCCC1)C1CCCCC1)[C@@H]32 | 7.48% (active)
CC(=O)Oc1ccccc1C(=O)[Se]C(=NC(C)C)NC(C)C | -29.6% (active)
COCCOCCOCCOc1ccc(-n2cc(CCCN(CCNc3ccnc4cc(Cl)ccc34)C(=O)CCC(=O)O[C@@H]3O[C@@H]4OC5(C)CC[C@H]6[C@H](C)CC[C@@H]([C@H]3C)[C@@]46OO5)nn2)cc1 | 17.2% (inactive)
C[C@H]1[C@@H](CC(=O)N[C@@H](Cc2coc3ccccc23)B(O)O)O[C@@H]2OC3(C)CC[C@H]4[C@H](C)CC[C@@H]1[C@@]24OO3 | 4.86% (active)

Compound | growth
COP(=O)(CC(F)(F)C(F)(F)F)OC | 10.9% (inactive)
CC12OOC(C)(OO1)C2CCC(=O)NCCNc1ccnc2cc(Cl)ccc12 (stereo unspecified) | 39.4% (inactive)
CC[C@]12C=CCN3CC[C@@]4(c5ccc(OC)cc5N(C)[C@H]4[C@@](O)(C(=O)OC)[C@@H]1OC(=O)CCC[P+](c1ccc(C)cc1)(c1ccc(C)cc1)c1ccc(C)cc1)[C@@H]32 | -13.4% (active)
CC(C)N=C([Se])NC(=O)c1ccccc1 | 15.9% (inactive)
CC[C@]12C=CCN3CC[C@@]4(c5ccc(OC)cc5N(C)[C@H]4[C@@](O)(C(=O)OC)[C@@H]1OC(=O)CCC[P+](C1CCCCC1)(C1CCCCC1)C1CCCCC1)[C@@H]32 | 3.31% (active)
CC1=C(COCCOC(=O)c2ccc(S(=O)(=O)F)cc2)C2=C(C)C3(CC3)[C@@](C)(O)C(=O)C2=C1 | 32.6% (inactive)
CC[C@]12C=CCN3CC[C@@]4(c5ccc(OC)cc5N(C)[C@H]4[C@@](O)(C(=O)OC)[C@@H]1OC(=O)CCCC[P+](c1ccc(OC)cc1)(c1ccc(OC)cc1)c1ccc(OC)cc1)[C@@H]32 | 1.01% (active)
CC[C@@]12CC(C(=O)OC)=C3Nc4cc5c(cc4[C@@]34CCN(C[C@H]3O[C@H]31)[C@@H]24)[C@@H]1[C@H](O5)[C@@H](O)[C@@]2(CC)CC(C(=O)OC)=C3Nc4cc(OC)ccc4[C@@]34CCN1[C@@H]24 | 2.66% (active)
CCOP(=O)(CC(F)(F)C(F)(F)F)OCC | 5.12% (active)
CC(=O)Oc1ccccc1C(=O)NC([Se])=NC1CCCCC1 | 61.8% (inactive)
C[C@H]1[C@H](OC(=O)CCC(=O)N(CCCc2cn(-c3ccc(CN4CCOCC4)cc3)nn2)CCNc2ccnc3cc(Cl)ccc23)O[C@@H]2OC3(C)CC[C@H]4[C@H](C)CC[C@@H]1[C@@]24OO3 | 4.56% (active)
O=C(/C=C/c1ccc(Cl)cc1)c1nc2ccccc2n1Cc1ccc(F)cc1 | 5.25% (active)
O=C(NC([Se])=NC1CCCCC1)c1ccc2c(c1)OCO2 | 74.3% (inactive)
C[C@H]1[C@H](OC(=O)CCC(=O)N(CCCc2cn(-c3ccc(C#N)cc3)nn2)CCNc2ccnc3cc(Cl)ccc23)O[C@@H]2OC3(C)CC[C@H]4[C@H](C)CC[C@@H]1[C@@]24OO3 | 6.77% (active)
C[C@H]1[C@@H](Oc2ccc(-c3cn(-c4ccnc5cc(Cl)ccc45)nn3)cc2)O[C@@H]2OC3(C)CC[C@H]4[C@H](C)CC[C@@H]1[C@@]24OO3 | 22.2% (inactive)
COc1ccc(/C=C/C(=O)c2nc3ccccc3n2Cc2ccc(Br)cc2)cc1 | 21.1% (inactive)
COC(=O)CCn1c(-c2ccc(-n3cc(-c4ccc(O[C@H]5O[C@@H]6OC7(C)CC[C@H]8[C@H](C)CC[C@@H]([C@H]5C)[C@@]68OO7)cc4)nn3)cc2)nc2ccccc21 | 21% (inactive)
C[C@H]1[C@H](OC(=O)CCC(=O)N(CCCc2cn(-c3ccc([N+](=O)[O-])cc3)nn2)CCNc2ccnc3cc(Cl)ccc23)O[C@@H]2OC3(C)CC[C@H]4[C@H](C)CC[C@@H]1[C@@]24OO3 | 8.36% (active)
